Common to all, as to test: DAPPL (digital affinity profiling via proximity ligation, sequencing); 10 mM Tris-HCl pH 7.5, 50 mM NaCl, 1 mM DTT, 4% glycerol, room temperature, 30 min; GST-TFs on glutathione beads, 16-mer random dsDNA library, 0.1% formaldehyde crosslink after washing; high values mean tight binding
Assay [1] addresses T1, FEV (Homo sapiens, UniProt Q99581 1-238).
T1 sequence: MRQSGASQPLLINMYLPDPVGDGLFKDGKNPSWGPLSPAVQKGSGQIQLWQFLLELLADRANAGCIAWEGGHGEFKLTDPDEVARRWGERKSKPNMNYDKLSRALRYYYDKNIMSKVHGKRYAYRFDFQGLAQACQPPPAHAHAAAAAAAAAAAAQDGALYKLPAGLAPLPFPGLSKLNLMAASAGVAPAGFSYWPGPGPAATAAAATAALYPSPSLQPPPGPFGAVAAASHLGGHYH
The following applies: protein: recombinant; tags: N-terminal GST; dsDNA, one strand shown. The method, boiled down: (§1)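 Sequencing on an Illumina NextSeq500 followed washing, crosslinking with 0.1% formaldehyde, proximity ligation (BsaI/T4 ligase, 1 h, 37 °C) and PCR amplification of pools that had been incubated for 30 min at room temperature with 200 nmole of a random double-stranded 16-mer DNA library in Tris/NaCl/DTT/glycerol buffer. Each pool held DNA-barcoded human transcription factors, expressed in yeast as GST fusions and captured on glutathione beads, plus a tag-only sample. Binding signal is a hexamer's read frequency for a factor divided by its frequency in the tag-only sample.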

Assay [2] has as its target ETV5 (Homo sapiens, UniProt P41161 1-510). The following applies: protein: recombinant; tags: N-terminal GST; dsDNA, one strand shown. The method, boiled down: as §1
Assay [3] concerns the target HSF1 (Homo sapiens, UniProt Q00613 1-529). The note with it: protein: recombinant; tags: N-terminal GST; chain copies: 3; dsDNA, one strand shown. Summed up:
as §1

In assay [4] the target is T2, SPIC (Homo sapiens, UniProt Q8N5J4 1-248).
T2 sequence: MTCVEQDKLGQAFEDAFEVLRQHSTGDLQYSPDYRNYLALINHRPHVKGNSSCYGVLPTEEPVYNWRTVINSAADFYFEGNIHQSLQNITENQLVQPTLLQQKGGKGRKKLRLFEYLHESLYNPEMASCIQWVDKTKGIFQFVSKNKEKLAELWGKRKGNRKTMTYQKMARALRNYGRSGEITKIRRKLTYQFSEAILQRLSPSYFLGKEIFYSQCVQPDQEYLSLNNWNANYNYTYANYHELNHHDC
The following applies: protein: recombinant; tags: N-terminal GST; dsDNA, one strand shown. Summed up: as §1

Assay [5] deals with ELF4 (Homo sapiens, UniProt Q99607 1-663). The note with it: protein: recombinant; tags: N-terminal GST; dsDNA, one strand shown. Summed up:
as §1

The target of assay [6] is T3, ELK4 (Homo sapiens, UniProt P28324-2 1-405).
T3 sequence: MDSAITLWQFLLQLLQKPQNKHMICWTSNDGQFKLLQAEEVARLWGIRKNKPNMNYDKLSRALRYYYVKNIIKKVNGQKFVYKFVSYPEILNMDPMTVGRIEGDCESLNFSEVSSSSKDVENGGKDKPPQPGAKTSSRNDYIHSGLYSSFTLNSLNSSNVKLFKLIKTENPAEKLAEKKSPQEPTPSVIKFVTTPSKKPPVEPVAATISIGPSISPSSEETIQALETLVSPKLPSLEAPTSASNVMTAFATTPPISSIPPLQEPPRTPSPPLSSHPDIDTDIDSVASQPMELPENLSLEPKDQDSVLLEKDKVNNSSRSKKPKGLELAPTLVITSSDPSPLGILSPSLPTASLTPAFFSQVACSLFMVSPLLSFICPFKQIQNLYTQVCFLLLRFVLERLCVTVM
The following applies: protein: recombinant; tags: N-terminal GST; dsDNA, one strand shown. Summed up:
as §1

Assay [7] concerns the target T4, ETV2 (Homo sapiens, UniProt O00321 1-342).
T4 sequence: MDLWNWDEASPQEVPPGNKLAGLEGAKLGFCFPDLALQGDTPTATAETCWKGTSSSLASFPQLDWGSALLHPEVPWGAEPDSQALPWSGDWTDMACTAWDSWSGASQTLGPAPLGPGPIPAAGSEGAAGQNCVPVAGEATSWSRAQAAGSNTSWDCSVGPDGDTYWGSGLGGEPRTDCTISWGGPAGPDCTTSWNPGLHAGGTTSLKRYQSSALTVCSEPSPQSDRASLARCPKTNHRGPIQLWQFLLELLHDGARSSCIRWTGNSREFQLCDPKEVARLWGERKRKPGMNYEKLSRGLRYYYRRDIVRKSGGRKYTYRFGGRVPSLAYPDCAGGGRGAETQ
The following applies: protein: recombinant; tags: N-terminal GST; dsDNA, one strand shown. Summed up:
as §1

Assay [8] concerns the target T5, ELF3 (Homo sapiens, UniProt P78545 1-371).
T5 sequence: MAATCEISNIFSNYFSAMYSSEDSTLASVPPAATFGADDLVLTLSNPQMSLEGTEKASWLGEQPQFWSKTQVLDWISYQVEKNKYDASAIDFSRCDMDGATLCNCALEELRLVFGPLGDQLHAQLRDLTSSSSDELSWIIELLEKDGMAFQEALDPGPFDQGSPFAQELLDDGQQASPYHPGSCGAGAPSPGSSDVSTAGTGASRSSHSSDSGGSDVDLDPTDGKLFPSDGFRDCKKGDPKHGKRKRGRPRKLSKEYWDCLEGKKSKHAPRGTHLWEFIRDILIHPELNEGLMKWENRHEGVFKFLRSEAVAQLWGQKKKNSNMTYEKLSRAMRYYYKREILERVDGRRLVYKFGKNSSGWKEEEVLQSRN
The note with it: protein: recombinant; tags: N-terminal GST; dsDNA, one strand shown. The method, boiled down: as §1

Assay [9] has as its target CRX (Homo sapiens, UniProt O43186 1-299). The note with it: protein: recombinant; tags: N-terminal GST; dsDNA, one strand shown. Summed up: as §1
Assay [10] addresses ETV1 (Homo sapiens, UniProt P50549 1-477). The note with it: protein: recombinant; tags: N-terminal GST; dsDNA, one strand shown. The method, boiled down: as §1
Assay [11] deals with T6, ERF (Homo sapiens, UniProt P50548 1-548).
T6 sequence: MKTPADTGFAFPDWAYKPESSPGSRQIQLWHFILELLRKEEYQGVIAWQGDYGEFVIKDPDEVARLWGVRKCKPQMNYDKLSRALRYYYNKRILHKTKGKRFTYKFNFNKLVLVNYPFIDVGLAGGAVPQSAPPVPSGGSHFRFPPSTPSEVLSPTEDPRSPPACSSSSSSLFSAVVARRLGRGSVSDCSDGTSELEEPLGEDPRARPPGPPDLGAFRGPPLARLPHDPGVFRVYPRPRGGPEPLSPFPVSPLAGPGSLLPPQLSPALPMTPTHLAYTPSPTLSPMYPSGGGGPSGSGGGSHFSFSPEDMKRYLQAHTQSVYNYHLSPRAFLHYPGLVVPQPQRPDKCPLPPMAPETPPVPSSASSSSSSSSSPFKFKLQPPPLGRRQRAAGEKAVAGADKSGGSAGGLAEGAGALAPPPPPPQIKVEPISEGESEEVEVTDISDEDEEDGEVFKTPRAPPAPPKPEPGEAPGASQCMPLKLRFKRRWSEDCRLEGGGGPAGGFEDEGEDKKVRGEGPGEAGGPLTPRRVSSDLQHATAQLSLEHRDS
The note with it: protein: recombinant; tags: N-terminal GST; dsDNA, one strand shown. Summed up: as §1

Assay [12] addresses T7, ETV3L (Homo sapiens, UniProt Q6ZN32 1-361).
T7 sequence: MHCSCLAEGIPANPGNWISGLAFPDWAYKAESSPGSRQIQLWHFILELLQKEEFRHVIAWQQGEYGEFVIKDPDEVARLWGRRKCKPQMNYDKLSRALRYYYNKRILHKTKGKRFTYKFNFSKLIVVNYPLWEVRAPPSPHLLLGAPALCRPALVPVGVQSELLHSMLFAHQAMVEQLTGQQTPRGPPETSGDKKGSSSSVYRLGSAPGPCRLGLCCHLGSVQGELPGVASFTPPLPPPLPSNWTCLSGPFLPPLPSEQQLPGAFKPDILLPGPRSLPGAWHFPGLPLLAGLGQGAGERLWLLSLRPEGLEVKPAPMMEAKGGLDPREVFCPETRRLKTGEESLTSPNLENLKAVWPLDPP
The note with it: protein: recombinant; tags: N-terminal GST; dsDNA, one strand shown. The method, boiled down: as §1

Assay [13] has as its target T8, ETS2 (Homo sapiens, UniProt P15036 1-469).
T8 sequence: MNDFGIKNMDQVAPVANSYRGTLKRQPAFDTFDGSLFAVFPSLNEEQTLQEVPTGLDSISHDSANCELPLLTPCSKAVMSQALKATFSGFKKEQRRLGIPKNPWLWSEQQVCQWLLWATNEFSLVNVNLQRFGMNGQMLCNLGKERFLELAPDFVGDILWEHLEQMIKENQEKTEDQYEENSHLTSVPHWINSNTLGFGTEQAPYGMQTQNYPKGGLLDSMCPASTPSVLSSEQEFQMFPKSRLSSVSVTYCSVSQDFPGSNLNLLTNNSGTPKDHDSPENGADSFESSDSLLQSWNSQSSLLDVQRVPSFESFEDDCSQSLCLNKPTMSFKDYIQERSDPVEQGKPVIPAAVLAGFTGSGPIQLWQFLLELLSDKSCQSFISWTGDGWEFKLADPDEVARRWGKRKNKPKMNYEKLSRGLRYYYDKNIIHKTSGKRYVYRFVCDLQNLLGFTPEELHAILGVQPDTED
The following applies: protein: recombinant; tags: N-terminal GST; dsDNA, one strand shown. The method, boiled down: as §1

In assay [14] the target is T9, SPDEF (Homo sapiens, UniProt O95238 1-335).
T9 sequence: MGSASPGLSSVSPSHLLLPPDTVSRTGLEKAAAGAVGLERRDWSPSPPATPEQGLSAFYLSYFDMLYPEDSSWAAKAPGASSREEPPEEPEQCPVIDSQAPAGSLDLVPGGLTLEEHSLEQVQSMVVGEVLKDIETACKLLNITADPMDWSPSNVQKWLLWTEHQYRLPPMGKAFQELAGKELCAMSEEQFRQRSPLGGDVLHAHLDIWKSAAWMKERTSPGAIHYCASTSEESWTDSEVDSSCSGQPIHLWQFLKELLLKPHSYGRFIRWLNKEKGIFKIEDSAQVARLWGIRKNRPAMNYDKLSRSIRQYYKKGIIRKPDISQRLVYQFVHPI
The following applies: protein: recombinant; tags: N-terminal GST; dsDNA, one strand shown. Summed up:
as §1

The target of assay [15] is T10, ETV7 (Homo sapiens, UniProt Q9Y603 1-341).
T10 sequence: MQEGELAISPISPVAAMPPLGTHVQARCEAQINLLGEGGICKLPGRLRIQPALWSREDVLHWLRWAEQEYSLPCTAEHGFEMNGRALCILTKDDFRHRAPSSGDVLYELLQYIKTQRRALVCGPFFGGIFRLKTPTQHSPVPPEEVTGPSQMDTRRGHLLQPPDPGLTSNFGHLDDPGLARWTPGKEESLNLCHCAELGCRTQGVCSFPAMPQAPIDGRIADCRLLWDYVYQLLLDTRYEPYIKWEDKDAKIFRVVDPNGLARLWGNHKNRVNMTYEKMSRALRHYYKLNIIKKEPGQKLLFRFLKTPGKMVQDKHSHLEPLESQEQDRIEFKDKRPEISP
The following applies: protein: recombinant; tags: N-terminal GST; dsDNA, one strand shown. The method, boiled down: as §1

Assay [16] concerns the target T11, ELF5 (Homo sapiens, UniProt Q9UKW6-2 1-255).
T11 sequence: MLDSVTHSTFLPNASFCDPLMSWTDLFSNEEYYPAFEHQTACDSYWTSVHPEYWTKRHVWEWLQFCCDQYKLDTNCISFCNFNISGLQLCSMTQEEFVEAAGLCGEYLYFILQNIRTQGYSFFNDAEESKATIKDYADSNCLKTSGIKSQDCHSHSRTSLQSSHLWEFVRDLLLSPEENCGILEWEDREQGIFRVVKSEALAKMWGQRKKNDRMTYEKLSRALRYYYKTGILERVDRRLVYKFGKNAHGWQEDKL
The note with it: protein: recombinant; tags: N-terminal GST; dsDNA, one strand shown. Summed up: as §1

Assay [17] has as its target T12, ETV3 (Homo sapiens, UniProt P41162-2 1-143).
T12 sequence: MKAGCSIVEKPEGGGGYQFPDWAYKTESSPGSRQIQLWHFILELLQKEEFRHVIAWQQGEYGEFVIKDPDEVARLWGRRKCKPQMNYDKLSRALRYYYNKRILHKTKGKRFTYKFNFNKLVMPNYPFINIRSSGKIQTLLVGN
The following applies: protein: recombinant; tags: N-terminal GST; dsDNA, one strand shown. Summed up:
as §1

The target of assay [18] is ETV6 (Homo sapiens, UniProt P41212 1-452). The following applies: protein: recombinant; tags: N-terminal GST; dsDNA, one strand shown. Summed up: as §1
ETV6, sequence (P41212 whole entry): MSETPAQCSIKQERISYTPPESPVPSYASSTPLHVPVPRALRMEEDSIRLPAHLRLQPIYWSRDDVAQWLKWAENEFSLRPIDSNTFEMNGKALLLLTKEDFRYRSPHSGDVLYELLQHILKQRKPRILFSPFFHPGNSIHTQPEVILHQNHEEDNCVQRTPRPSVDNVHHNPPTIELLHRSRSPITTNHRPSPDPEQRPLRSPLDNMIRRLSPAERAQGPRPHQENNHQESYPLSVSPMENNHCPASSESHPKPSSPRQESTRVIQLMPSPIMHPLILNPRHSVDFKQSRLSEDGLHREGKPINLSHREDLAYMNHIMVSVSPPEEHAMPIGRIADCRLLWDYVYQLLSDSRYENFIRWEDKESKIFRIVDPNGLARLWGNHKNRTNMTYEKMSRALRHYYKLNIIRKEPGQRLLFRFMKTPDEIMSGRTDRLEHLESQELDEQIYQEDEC

CRX, sequence (O43186 whole entry): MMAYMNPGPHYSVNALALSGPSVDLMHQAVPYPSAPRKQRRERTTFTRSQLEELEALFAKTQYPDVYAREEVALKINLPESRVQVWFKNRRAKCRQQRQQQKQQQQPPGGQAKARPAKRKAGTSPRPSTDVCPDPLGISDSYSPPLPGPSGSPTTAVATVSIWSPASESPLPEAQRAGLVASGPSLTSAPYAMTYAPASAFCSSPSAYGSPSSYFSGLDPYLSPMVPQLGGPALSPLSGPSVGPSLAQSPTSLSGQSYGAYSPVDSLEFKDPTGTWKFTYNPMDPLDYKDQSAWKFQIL
HSF1, sequence (Q00613 whole entry): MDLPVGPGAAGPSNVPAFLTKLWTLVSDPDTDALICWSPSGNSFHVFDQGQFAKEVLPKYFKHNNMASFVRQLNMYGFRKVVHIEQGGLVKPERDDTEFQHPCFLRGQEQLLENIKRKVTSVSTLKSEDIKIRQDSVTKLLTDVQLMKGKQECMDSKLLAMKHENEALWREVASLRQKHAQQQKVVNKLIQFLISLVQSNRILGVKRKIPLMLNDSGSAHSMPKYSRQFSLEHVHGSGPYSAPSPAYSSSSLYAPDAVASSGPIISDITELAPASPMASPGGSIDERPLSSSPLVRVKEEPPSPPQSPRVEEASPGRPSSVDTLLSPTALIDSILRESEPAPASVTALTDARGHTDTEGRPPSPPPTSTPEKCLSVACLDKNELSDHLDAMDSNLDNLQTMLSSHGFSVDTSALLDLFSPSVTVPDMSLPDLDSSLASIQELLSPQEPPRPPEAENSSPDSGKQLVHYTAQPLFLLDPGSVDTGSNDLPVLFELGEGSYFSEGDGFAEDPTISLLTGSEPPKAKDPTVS
ELF4, sequence (Q99607 whole entry): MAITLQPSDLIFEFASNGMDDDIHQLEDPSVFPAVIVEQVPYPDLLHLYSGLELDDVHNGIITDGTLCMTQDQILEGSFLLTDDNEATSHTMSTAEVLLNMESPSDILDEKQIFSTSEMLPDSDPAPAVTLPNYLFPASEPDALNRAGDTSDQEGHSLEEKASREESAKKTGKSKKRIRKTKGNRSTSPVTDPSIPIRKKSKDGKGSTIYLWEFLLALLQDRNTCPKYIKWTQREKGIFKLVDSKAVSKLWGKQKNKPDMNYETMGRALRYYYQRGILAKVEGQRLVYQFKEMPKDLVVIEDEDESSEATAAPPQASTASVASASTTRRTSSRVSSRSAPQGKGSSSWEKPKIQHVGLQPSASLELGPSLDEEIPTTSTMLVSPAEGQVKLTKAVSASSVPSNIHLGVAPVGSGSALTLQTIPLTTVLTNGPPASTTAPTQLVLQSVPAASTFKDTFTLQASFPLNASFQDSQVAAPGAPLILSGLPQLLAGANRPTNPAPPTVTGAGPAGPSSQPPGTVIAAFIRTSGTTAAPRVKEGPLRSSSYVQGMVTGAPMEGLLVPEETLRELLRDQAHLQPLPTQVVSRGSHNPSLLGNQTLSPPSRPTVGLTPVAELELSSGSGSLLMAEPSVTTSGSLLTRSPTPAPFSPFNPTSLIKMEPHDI
ETV1, sequence (P50549 whole entry): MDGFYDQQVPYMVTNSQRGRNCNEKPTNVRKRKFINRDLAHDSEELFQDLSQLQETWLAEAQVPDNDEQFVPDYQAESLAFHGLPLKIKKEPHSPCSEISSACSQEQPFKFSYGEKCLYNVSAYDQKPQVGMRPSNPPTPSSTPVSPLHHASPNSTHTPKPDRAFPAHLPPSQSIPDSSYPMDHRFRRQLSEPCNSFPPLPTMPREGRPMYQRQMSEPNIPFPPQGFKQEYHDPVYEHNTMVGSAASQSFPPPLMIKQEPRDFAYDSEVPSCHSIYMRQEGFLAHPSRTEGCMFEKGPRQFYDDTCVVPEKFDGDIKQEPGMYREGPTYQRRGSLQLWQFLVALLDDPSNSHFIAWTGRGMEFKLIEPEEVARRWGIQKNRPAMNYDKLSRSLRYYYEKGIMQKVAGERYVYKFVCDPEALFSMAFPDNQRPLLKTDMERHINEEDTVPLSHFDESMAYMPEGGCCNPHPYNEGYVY
ETV5, sequence (P41161 whole entry): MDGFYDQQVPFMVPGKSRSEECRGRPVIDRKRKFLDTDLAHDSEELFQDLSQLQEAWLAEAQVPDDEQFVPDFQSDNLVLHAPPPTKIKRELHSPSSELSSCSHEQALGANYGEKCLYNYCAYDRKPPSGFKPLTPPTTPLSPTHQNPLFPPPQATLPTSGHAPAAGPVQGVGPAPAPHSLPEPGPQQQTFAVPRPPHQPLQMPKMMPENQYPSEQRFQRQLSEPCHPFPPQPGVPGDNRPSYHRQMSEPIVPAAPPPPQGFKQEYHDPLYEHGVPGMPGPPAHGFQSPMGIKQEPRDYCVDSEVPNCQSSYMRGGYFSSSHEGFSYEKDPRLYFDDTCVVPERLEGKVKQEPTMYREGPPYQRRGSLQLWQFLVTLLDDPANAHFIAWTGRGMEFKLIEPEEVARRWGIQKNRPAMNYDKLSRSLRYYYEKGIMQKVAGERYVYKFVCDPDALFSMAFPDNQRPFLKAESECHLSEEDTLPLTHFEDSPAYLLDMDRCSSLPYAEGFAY

On to GCACTT, for which the binding signal in assay [1] is 2.33 fold enrichment (6-mer frequency, TF over GST control); in assay [2] it was 1.88 fold enrichment (6-mer frequency, TF over GST control); in [3] it was 1.17 fold enrichment (6-mer frequency, TF over GST control); in assay [4], 1.63 fold enrichment (6-mer frequency, TF over GST control); in assay [5], 1.77 fold enrichment (6-mer frequency, TF over GST control); in assay [6] it was 1.62 fold enrichment (6-mer frequency, TF over GST control). Besides, the binding signal in assay [7] is 1.66 fold enrichment (6-mer frequency, TF over GST control); in [8] it was 1.85 fold enrichment (6-mer frequency, TF over GST control); in assay [9] it was 1.16 fold enrichment (6-mer frequency, TF over GST control); in assay [10] it was 1.86 fold enrichment (6-mer frequency, TF over GST control); in assay [11], 1.61 fold enrichment (6-mer frequency, TF over GST control); in [12], 1.84 fold enrichment (6-mer frequency, TF over GST control). Besides, the binding signal in assay [13] is 1.76 fold enrichment (6-mer frequency, TF over GST control); in assay [14] it was 1.91 fold enrichment (6-mer frequency, TF over GST control); in assay [15], 1.92 fold enrichment (6-mer frequency, TF over GST control); in [16] it was 1.88 fold enrichment (6-mer frequency, TF over GST control); in assay [17], 1.94 fold enrichment (6-mer frequency, TF over GST control); in assay [18], 2 fold enrichment (6-mer frequency, TF over GST control).

For the origin of these results see publication PMC7862700, “An all-to-all approach to the identification of sequence-specific readers for epigenetic DNA modifications on cytosine”.
